Screens (PubChem BioAssay)
The entries come from a sample that favours hits as a whole.
PI5P4K alpha inh: inhibitors of human PI5P4K alpha. 330,000 compounds, 1.2% hits. P48426. PI5P4Kalpha enzyme, ADP-Glo luminescence, 60 min; active compounds read low. max response, %; active = max response of -50% or lower; inconclusive = between -30% and -50%; inactive = -30% or higher; note: value at the top dose of about 77 µM
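Luminescence from ADP-Glo served as readout of PI5P4Kalpha activity in a qHTS format. Reaction: enzyme, substrate, compound, ATP at 5 microM final, 60 min at RT.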
PI4K2A block: inhibitors of human PI4K2A | purified PI4K2A, ADP-Glo luminescence, 1 h; active compounds read low | activity change, negative = inhibition, % at 76.9 µM | 420,000 compounds, 0.13% hits | AID 1346378; in the data active = activity change below about -50%; inconclusive = mostly about -30% to -49%;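 note: -100% = wells without enzyme as full effect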
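In this quantitative HTS, ADP production by PI4K2A was quantified luminescently after 1 h at ambient temperature; 100 microM adenosine served as plate-quality control.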
Pin1 inh: blocks the human prolyl isomerase Pin1. Pin1 FP peptide displacement, HiFluor488, 10 min. Potency, µM (titrated, usually from 115 µM), inactives show at the top dose activity, negative = inhibition, most hits filed as inhibitors. 390,000 compounds, 0.009% hits; active = well fitted inhibition curve with a large enough effect in the polarisation, with a control signal flat, not every such curve was filed as active; inconclusive = small, poorly fitted or top-dose-only effect, or effect the other way, or a change in a side signal; inactive = no such curve, though single readings can be large or run the other way; the % refers to the polarisation; note: potency is the fitted concentration of half-maximal effect
Target sequence (Q13526 whole entry, looked up): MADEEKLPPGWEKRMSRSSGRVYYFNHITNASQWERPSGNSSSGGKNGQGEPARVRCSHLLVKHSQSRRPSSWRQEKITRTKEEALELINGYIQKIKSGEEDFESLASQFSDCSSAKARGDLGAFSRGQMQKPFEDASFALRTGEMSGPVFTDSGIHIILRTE
PGK inhibitor: inhibitors of T. brucei phosphoglycerate kinase. P07378. Potency, µM (titrated, usually from 57.5 µM), for inactives: top-dose activity change, negative = inhibition, hits mostly inhibitors. 380,000 compounds, 0.043% hits. PGK/GAPDH coupled, Kinase-Glo luminescence, 60 min. AID 602233; note: potency is the fitted concentration of half-maximal effect; nearly all actives have a fitted effect of over 60% in size
Target sequence (P07378 whole entry, looked up): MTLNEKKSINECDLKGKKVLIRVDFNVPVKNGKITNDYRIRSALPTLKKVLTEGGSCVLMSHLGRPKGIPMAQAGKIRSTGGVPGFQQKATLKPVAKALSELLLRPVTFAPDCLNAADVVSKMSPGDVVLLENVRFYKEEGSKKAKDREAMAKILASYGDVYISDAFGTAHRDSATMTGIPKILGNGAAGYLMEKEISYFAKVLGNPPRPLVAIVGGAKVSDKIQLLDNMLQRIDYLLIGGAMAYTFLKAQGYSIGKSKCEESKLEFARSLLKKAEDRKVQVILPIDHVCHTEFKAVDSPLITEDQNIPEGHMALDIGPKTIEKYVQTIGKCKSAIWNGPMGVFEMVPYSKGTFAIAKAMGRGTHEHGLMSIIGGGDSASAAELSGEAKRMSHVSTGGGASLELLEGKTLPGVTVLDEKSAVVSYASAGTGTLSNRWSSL
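Luminescent ATP detection (Kinase-Glo Plus) follows a 60-minute room-temperature incubation, with wells lacking PGK as controls. Buffer: 100 mM TEA (pH 7.6), 5 mM MgCl2, 0.01% Tween-20. Coupling enzyme GAPDH (100 nM final) supplies unstable 1,3-BPG in-well.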
Tb PFK block: T. brucei PFK enzyme inhibition | Potency, µM (top dose mostly 57.5 µM), for the others: top-dose activity, negative = inhibition, actives largely listed as inhibitors | 330,000 compounds, 0.17% hits | O15648 | AID 485367 | T. brucei PFK, ADP-Glo luminescence;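 note: potency is the fitted concentration of half-maximal effect; 0% = uninhibited 1x PFK enzyme wells and -100% = no-enzyme wells; nearly all actives have a fitted effect of over 60% in size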
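PFK 1.25 nM, F6P 0.5 mM, ATP 0.1 mM, 0.1 M TEA pH 8.0, 5 mM MgCl2, 0.01% Tween20, 0.1% BSA; 45 min RT. ADP-Glo readout. qHTS titration up to 57 uM; curves fitted, compounds curve-classed.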
The depositor's hits bear a star; i = inactive; ? = inconclusive; nt = no result shown. Unless noted, calls come from the whole dose curve; as a rule, active = well fitted curve in the direction sought with a large enough effect; inconclusive = small, poorly fitted or top-dose-only effect, or another doubt; inactive = no such curve, though single readings can be large; an effect the other way counts as inactive or inconclusive. Unless noted, % is set by controls: 0 for no effect and ±100 for the full control effect.

SMILES	PI5P4K alpha inh	PI4K2A block	Pin1 inh	PGK inhibitor	Tb PFK block
O=C1C=CC(=O)c2c(O)c(CO)c(CO)c(O)c21	-89.3*	-52.7*	nt	8.91µM*	nt
C=CCn1c(SCc2cc([N+](=O)[O-])cc3c2OCOC3)nc2cc(C(=O)O)ccc2c1=O	-73.8*	-3.8	-0.6%	i	20.6%
CCN(C(=O)CSc1nnc(-c2c[nH]c3ccccc23)o1)C1CCS(=O)(=O)C1 (stereo unspecified)	-11.2	0.8	2.3%	-0.1%	2.5%
O=C1N/C(=N/NC(=O)c2cccc3ccccc23)S/C1=C\c1ccccc1OCc1ccccc1	-55.1*	3.1	23.0%	-1.8%	-4.0%
CC(=O)Nc1ccc(CNc2nc3cc(-c4ccccc4C)sc3c(=O)n2C)cc1	20.1	-1.6	nt	nt	nt
Cc1cc(S(=O)(=O)N2CCCC2)ccc1OCC(=O)N1CCCCC1	2.6	-1.8	-15.2%	1.0%	-4.3%
COC(=O)C1=C(C)N(CCCC(=O)O)C(=O)NC1c1ccc(Cl)cc1 (stereo unspecified)	-76.9*	-2.5	-10.7%	-4.6%	nt
CCCS(=O)(=O)NC(=O)C1(C)CCN(C(=O)c2ccc(F)c(C)c2)C1 (stereo unspecified)	0.3	-1.3	nt	nt	nt
O=c1c2ccccc2c(-c2n[nH]c(=S)o2)nn1Cc1ccccc1	-85.5*	-2.6	-9.9%	i	-23.7%
Cc1ccc(SCCNC(=O)c2ccccc2C)cc1	2.8	-6.7	0.8%	-2.4%	-3.3%
COc1ccc(N2CCN(c3c(S(=O)(=O)c4ccccc4)cnc4ccc(OC)cc34)CC2)cc1	-2.3	4.8	1.7%	2.2%	-3.8%
Nc1ccc(N2CCOCC2)c2nonc12	-20.8	-59.8*	nt	1.2%	13.5%
CCS(=O)(=O)c1nn2c(N)c(/C=C3/C=CC(=O)C(OC)=C3)c(=O)nc2s1	-84.3*	-3.9	?	1.1%	9.6%
CC(C)c1cccc(C(C)C)c1NC1=NS(=O)(=O)c2ccccc21	nt	2.9	-9.8%	i	nt
CC1=C(C(=O)Nc2ccccc2)C(c2ccco2)C(C#N)=C(SCc2ccccc2)N1 (stereo unspecified)	nt	nt	nt	nt	-1.8%
Oc1ccc(CNc2ccccc2)c2cccnc12	-55.2*	-12.3	9.6%	-1.7%	-0.8%
C=CCn1c(SCC(=O)Nc2ccccc2-c2ccccc2)nc2cc(C(=O)O)ccc2c1=O	-54.5*	5.5	-4.5%	-2.1%	-11.0%
O=C1c2ccccc2C(=O)N1CCOc1ccccc1Br	0.3	-1.8	-7.2%	i	-5.2%
Cc1ccc(N2NC(=O)/C(=C/c3ccc(-c4ccc(Cl)c(C(=O)O)c4)o3)C2=O)cc1	?	1.0	?	-15.2%	?
COC/C=C/C1=CC2=CC(=O)C(C)(OC(=O)c3cnc4ccccc4n3)C(=O)C2=CN1c1ccccc1 (stereo unspecified)	-69.4*	-17.7	?	7.1%	5.1%
O=C1ON=C(c2ccccc2)/C1=C/c1ccco1	-21.2	-18.9	?	-7.5%	2.2%
CCc1ccc(CNC(=O)CCc2c(C)nn(-c3ccc(N4CCCCC4)nn3)c2C)cc1	nt	-3.8	-7.9%	-3.0%	nt
CC(=O)Nc1ccc2c(c1)C(=Nc1ccc(C)cc1)c1ccccc1-2	-3.9	-0.4	5.9%	-1.7%	nt
CC1=Nc2ccccc2/C1=C\c1sc(Nc2ccc(C)cc2)nc1O	-66.1*	-1.3	41.8%	-1.8%	2.2%
Cc1cc(C)c(S(=O)(=O)/N=C2\C=C(NS(=O)(=O)c3ccccc3)C(=O)c3ccccc32)c(C)c1	-22.5	-16.9	-8.1%	-1.3%	-7.7%
SMILES	PI5P4K alpha inh	PI4K2A block	Pin1 inh	PGK inhibitor	Tb PFK block
COC(=O)CSC1=C(C#N)C(=O)NC(c2ccccc2)S1 (stereo unspecified)	-55.7*	-14.3	1.4%	-0.5%	?
CS(=O)(=O)C1=NSC2=NC(=O)/C(=C\c3cccn3-c3ccc(Cl)cc3)C(=N)N21	-81.2*	-7.0	-13.2%	?	-28.7%
COCCCNC(=O)CC[C@H]1O[C@@H](n2cnc3c(NC(=O)c4ccccc4)ncnc32)[C@H](O)[C@@H]1O	-1.9	-3.3	nt	nt	nt
Cc1ccc(C(=O)OCC(=O)NC2CCCCC2)o1	-9.5	2.4	0.3%	-11.9%	-27.5%
COc1cc(NC(=O)CSc2ccc(-c3ccco3)nn2)cc(OC)c1	?	-18.3	?	8.5%	-9.3%
Cn1nnnc1Sc1ncnc2scc(-c3ccccc3)c12	-52.3*	-1.0	-12.4%	3.5%	-4.1%
Cc1ccc(S(=O)(=O)Nn2c(C)ccc2C)cc1	-58.3*	-19.3	8.4%	-5.9%	?
S=c1[nH]nc(-c2ccncc2)n1/N=C/c1cn(-c2ccccc2)nc1-c1ccccc1	-57.5*	-0.1	-4.5%	4.1%	3.8%
COc1cc2c(cc1/C=C/C(=O)O)OC(C)C2 (stereo unspecified)	-2.0	-9.6	-5.2%	-9.7%	-1.1%
C=C1CSc2nc(=O)c3c4c(sc3n21)CCC4	-3.9	1.4	3.8%	15.1%	0.6%
Cc1cc(/C=C\c2nc(O)c([N+](=O)[O-])c(=O)[nH]2)c(C)n1-c1ccccc1	-62.9*	-3.7	-4.4%	-12.7%	1.0%
O=S(=O)(O)c1cccc2c(N=Nc3ccc(O)c4ncccc34)cccc12	-80.6*	-23.4	nt	?	?
Cc1ccc2nc(-c3ccccc3)cn2c1	?	-69.7*	-2.9%	?	?
O=c1c2c3nc4ccccc4nc3n(Cc3ccccc3)c2ncn1Cc1ccco1	-68.2*	?	?	-2.7%	1.7%
COCCNC(=O)/C(C#N)=C/c1ccccc1Br	-63.3*	6.1	-3.9%	4.8%	-1.5%
CCCC(=O)N(c1ccc2oc(=O)sc2c1)S(=O)(=O)c1ccccc1	0.4	-50.5*	-4.6%	-1.7%	4.9%
COC(=O)c1cccc(-n2c(C)cc(/C=C3\SC(=O)NC3=O)c2C)c1	-2.2	1.3	nt	-1.9%	nt
CC(=O)Oc1ccc2occ(/C=N/c3cc(=O)[nH]c(=S)[nH]3)c(=O)c2c1	-51.3*	1.8	?	-4.2%	-19.9%
CCOC(=O)C1=C(C)N(CCCC(=O)O)C(=O)NC1c1ccc(Cl)cc1Cl (stereo unspecified)	-98.4*	-1.4	-4.3%	8.0%	1.7%
CCOC(=O)c1c(C)oc2c1c(CN1CCN(C(=O)OCC)CC1)c(O)c1ccccc12	-56.2*	6.8	?	-4.5%	-1.2%
COc1cc(/C=N/NC(=S)Nc2cccc(C(=O)O)c2)ccc1O	?	2.4	-6.0%	13.6%	-1.4%
